A short description of assay [1]: Caspase-3/7 induction in HepG2 cells by small molecules, qHTS assay (AID 1346978). Also: nearly all actives have a fitted effect of over 15% in size. The gist of the method:
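Wild-type HepG2 cells, 2,000/well, settled 5 hr at 37 C and 5% CO2, then compound-treated for 17 hr; caspase-3/7 activity read by luminescent Caspase-Glo 3/7 after 30 min at room temperature.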

Assay [2] in a line: Caspase-3/7 induction in CHO-K1 cells by small molecules, qHTS cell viability counter screen (AID 1346979). Also: nearly all actives have a fitted effect of over 35% in size. Also: potency is read from the fitted curve at half-maximal effect. The procedure, abridged: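 CHO-K1 wt, 1,500 cells/well; 5hr pre-incubation 37C/5% CO2; compound pin transfer (DMSO); 16hr exposure; CellTiter-Fluor added, 1hr, fluorescence read.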
(In general: qHTS replaces the single test concentration by a dilution series.)

The nature of assay [3]: Caspase-3/7 induction in CHO-K1 cells by small molecules, qHTS assay (AID 1346980). Also: nearly all actives have a fitted effect of over 15% in size. The procedure, abridged: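 Wild-type CHO-K1 cells exposed to compounds for 17hr at 37 C, 5% CO2. Caspase-3/7 activity then measured by Caspase-Glo 3/7 luminescence after 30min at room temperature.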
Assay [4] addresses Nuclear receptor subfamily 1 group I member 2 (Homo sapiens) (UniProt O75469). The assay can be described thus: Human pregnane X receptor (PXR) small molecule agonists, qHTS assay (AID 1346982). Also: nearly all actives have a fitted effect of over 35% in size. Also: potency is read from the fitted curve at half-maximal effect. The procedure, abridged: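 Luciferase signal from ONE-Glo (30 min, room temperature) measured activation of hPXR-driven CYP3A4 reporter expression in PXR-Luc HepG2 cells treated with compounds for 24 hr at 37 C.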

In assay [5] the target is Cytochrome P450 2D6 (Homo sapiens) (UniProt P10635). The assay can be described thus: Cytochrome P450 Family 2 Subfamily D Member 6 (CYP2D6) small molecule antagonists: luciferase reporter qHTS assay (AID 1671196). Also: nearly all actives have a fitted effect of over 50% in size. Also: potency is read from the fitted curve at half-maximal effect. The procedure, abridged: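 Read-out is luminescence from luciferin formed by CYP2D6 turnover of a proluciferin substrate, recorded as relative luminescence units. Reactions ran 1 h at room temperature after NADPH regeneration solution was added.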
Sequence of Cytochrome P450 2D6 (Homo sapiens) (P10635 whole entry, looked up): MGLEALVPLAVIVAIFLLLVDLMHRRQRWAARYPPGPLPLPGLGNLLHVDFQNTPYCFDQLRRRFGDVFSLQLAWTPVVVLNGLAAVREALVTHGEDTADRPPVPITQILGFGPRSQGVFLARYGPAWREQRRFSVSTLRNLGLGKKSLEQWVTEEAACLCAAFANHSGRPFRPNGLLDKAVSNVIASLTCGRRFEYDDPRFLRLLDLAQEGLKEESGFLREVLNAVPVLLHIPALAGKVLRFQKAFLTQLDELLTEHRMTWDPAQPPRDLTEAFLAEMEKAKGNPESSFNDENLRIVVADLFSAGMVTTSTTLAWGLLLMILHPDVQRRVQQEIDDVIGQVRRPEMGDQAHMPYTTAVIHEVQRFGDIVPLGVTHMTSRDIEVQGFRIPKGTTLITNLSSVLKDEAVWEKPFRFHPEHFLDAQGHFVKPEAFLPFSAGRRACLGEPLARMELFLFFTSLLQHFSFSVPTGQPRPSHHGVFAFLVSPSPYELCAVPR

Assay [6] addresses Cytochrome P450 2C9 (Homo sapiens) (UniProt P11712). Description: Cytochrome P450 Family 2 Subfamily C Member 9 (CYP2C9) small molecule antagonists: luciferase reporter qHTS assay (AID 1671198). Also: nearly all actives have a fitted effect of over 50% in size. Also: potency is read from the fitted curve at half-maximal effect. The procedure, abridged: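 P450-Glo proluciferin substrate with CYP2C9 enzyme; 10 min RT preincubation, then NADPH regeneration 1 h at 37C; luciferin detection reagent 20 min RT, luminescence in relative luminescence units.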

Assay [7] concerns the target Cytochrome P450 1A2 (Homo sapiens) (UniProt P05177). Description: Cytochrome P450 Family 1 Subfamily A Member 2 (CYP1A2) small molecule antagonists: luciferase reporter qHTS assay (AID 1671199). Also: nearly all actives have a fitted effect of over 50% in size. Also: potency is read from the fitted curve at half-maximal effect. The gist of the method: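 P450-Glo CYP1A2, 1536-well qHTS: enzyme/proluciferin substrate + cpd (DMSO), 10 min RT; NADPH regen, 1 h RT; detection reagent, 20 min; luminescence, RLU.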
Background: In a reporter assay the amount or activity of a reporter protein is the signal.

In assay [8] the target is Cytochrome P450 3A4 (Homo sapiens) (UniProt P08684). Description: Cytochrome P450 Family 3 Subfamily A Member 4 (CYP3A4) small molecule antagonists: luciferase reporter qHTS assay (AID 1671201). Also: nearly all actives have a fitted effect of over 50% in size. Also: potency is read from the fitted curve at half-maximal effect. The procedure, abridged: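 Luminescent readout (RLU) proportional to CYP3A4 activity, from luciferin generated off a proluciferin substrate. Enzyme–substrate mix plus compound 10 min at room temp, NADPH regeneration 1 h, detection reagent 20 min.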
Sequence of Cytochrome P450 3A4 (Homo sapiens) (P08684 whole entry, looked up): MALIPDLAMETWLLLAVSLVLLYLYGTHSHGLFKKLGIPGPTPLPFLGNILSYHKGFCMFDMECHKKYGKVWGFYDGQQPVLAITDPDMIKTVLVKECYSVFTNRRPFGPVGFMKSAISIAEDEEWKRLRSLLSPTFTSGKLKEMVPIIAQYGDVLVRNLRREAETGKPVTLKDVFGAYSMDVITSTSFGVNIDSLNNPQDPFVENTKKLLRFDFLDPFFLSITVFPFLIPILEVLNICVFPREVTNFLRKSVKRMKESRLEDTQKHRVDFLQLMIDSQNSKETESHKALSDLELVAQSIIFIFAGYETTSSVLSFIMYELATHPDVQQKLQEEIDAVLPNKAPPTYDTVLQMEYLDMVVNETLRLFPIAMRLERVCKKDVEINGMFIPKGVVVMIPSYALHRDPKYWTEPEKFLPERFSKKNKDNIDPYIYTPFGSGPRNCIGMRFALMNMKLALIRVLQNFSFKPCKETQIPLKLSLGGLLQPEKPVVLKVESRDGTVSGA

Assay [9] is described as follows: Caspase-3/7 induction in HepG2 cells by small molecules, qHTS cell viability counter screen (AID 1346981). Also: series mostly up to about 92 µM; nearly all actives have a fitted effect of over 30% in size. The gist of the method: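 HepG2, WT, 2,000 cells/well; 5 hr pre-incubation 37 C/5% CO2; compound pin-transferred from DMSO; 16 hr exposure; CellTiter-Fluor, 1 hr; fluorescence read.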
For assay [10], the target named is Nuclear receptor subfamily 1 group I member 2 (Rattus norvegicus) (UniProt Q9R1A7). The assay can be described thus: Rat pregnane X receptor (rPXR) activation by small molecules, qHTS assay (AID 1346983). Also: nearly all actives have a fitted effect of over 20% in size. To be noted: rPXR luciferase reporter cells, One-Glo luminescence, 24 h; max activation: hits give high values. The procedure, abridged: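 Cell-based rPXR activation assay: rPXR cells, 2,000 per well, rested 5hr at 37 C, then exposed to compounds in DMSO for 24 hr at 37 C. Luciferase activity read by One-Glo luminescence after 30 min at room temperature.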
Sequence of Nuclear receptor subfamily 1 group I member 2 (Rattus norvegicus) (Q9R1A7 whole entry, looked up): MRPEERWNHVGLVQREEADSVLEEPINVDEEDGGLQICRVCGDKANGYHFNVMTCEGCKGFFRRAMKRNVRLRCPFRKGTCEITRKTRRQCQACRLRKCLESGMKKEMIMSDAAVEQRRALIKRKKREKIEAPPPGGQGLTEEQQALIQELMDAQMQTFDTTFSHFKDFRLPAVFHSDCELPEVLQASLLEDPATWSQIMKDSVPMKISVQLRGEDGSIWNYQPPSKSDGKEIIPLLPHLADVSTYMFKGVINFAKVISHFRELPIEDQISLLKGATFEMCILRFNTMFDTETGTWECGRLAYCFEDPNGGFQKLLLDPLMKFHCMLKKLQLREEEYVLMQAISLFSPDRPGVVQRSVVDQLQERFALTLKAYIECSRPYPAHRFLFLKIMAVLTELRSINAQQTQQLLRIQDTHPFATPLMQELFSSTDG

Assay [11] deals with Nuclear receptor subfamily 1 group I member 2 (Homo sapiens) (UniProt O75469). Description: CYP3A4 induction through human pregnane X receptor (PXR) by small molecules, qHTS assay (AID 1346984). Also: nearly all actives have a fitted effect of over 40% in size. The gist of the method: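 Luminescence readout: luciferase signal after One-Glo (30 min, room temperature), following 3 h at 37C with 3uM final Luciferin-IPA P450 substrate. Cells were DPX-2 (HepG2, PXR/CYP3A4-luc co-transfected) dosed for 24 h.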
Sequence of Nuclear receptor subfamily 1 group I member 2 (Homo sapiens) (O75469 whole entry, looked up): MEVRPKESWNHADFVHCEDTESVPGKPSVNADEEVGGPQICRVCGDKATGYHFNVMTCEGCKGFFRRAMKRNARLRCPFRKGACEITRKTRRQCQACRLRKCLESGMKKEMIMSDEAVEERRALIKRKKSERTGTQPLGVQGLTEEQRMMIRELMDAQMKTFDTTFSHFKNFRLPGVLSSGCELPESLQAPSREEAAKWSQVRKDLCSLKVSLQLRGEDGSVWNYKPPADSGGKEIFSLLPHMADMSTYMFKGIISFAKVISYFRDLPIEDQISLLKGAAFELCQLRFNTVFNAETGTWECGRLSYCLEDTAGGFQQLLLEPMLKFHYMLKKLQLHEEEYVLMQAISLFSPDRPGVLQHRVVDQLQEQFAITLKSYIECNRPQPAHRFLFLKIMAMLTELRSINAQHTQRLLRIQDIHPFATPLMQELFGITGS

For assay [12] the target is unchanged. Description: Human pregnane X receptor (PXR) activation by small molecules, qHTS assay (AID 1346985). Also: nearly all actives have a fitted effect of over 40% in size. The procedure, abridged:
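DPX-2 cells (HepG2 co-transfected with a PXR response element and a CYP3A4-promoter luciferase construct) were seeded at 2,000 per well, rested 5 hr at 37C, then exposed to DMSO-dissolved compounds for 24 hr. Activation was read as luciferase luminescence.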

For assay [13], the target named is Cytochrome P450 2C19 (Homo sapiens) (UniProt P33261). Description: Cytochrome P450 Family 2 Subfamily C Member 19 (CYP2C19) small molecule antagonists: luciferase reporter qHTS assay (AID 1671197). Also: nearly all actives have a fitted effect of over 65% in size. Also: potency is read from the fitted curve at half-maximal effect. The gist of the method:
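First, compounds are pinned into enzyme-substrate mix and held 10 min at room temperature. Second, NADPH regeneration solution is added and plates incubate 1 h at 37C. Third, detection reagent is added and luminescence read after 20 min.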

Assay [14] has as its target Voltage-gated inwardly rectifying potassium channel KCNH2 (Homo sapiens) (UniProt Q12809). Description: Human Ether-a-go-go-Related Gene (hERG) channel small molecule antagonists: fluorescence cell-based qHTS assay (AID 1671200). Also: nearly all actives have a fitted effect of over 50% in size. Also: potency is read from the fitted curve at half-maximal effect. The procedure, abridged:
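Read-out: thallium influx as a surrogate for potassium, tracked as fluorescence (480 nm ex/540 nm em) every second for 2 min after Stimulus Buffer addition in dye-loaded hERG-U2OS cells.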
A general note: hERG is a cardiac potassium channel; its block is linked to QT prolongation.

Drawing on PubChem BioAssay (Tox21), this text covers Potency and max activation for 10 compounds.

A number with no mark means an inactive call. Inconclusive results are not listed. Activity calls are given as the source filed them. Calls follow the shape of the dose curve; as a rule, active = well fitted curve in the direction sought with a large enough effect in the repeat runs; inconclusive = weak or mixed curves; inactive = no such curve, though single readings can be large; an effect the other way counts as inactive or inconclusive.
% is scaled to controls: 0 for no effect and ±100 for the full control effect.

Sequence of Cytochrome P450 1A2 (Homo sapiens) (P05177 whole entry, looked up): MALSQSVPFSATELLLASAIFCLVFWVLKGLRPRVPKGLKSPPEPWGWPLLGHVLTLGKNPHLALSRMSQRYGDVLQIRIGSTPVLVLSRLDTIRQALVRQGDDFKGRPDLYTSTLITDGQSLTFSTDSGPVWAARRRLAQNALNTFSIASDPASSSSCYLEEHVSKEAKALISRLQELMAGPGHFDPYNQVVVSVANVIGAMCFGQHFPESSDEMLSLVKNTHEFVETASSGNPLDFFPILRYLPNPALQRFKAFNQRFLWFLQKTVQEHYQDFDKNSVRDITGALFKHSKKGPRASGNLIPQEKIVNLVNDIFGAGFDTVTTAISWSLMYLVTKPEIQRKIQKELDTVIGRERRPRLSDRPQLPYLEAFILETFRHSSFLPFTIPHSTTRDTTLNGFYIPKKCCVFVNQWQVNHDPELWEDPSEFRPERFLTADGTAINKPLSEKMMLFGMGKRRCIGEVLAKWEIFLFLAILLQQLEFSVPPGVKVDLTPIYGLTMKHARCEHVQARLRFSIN
Sequence of Cytochrome P450 2C9 (Homo sapiens) (P11712 whole entry, looked up): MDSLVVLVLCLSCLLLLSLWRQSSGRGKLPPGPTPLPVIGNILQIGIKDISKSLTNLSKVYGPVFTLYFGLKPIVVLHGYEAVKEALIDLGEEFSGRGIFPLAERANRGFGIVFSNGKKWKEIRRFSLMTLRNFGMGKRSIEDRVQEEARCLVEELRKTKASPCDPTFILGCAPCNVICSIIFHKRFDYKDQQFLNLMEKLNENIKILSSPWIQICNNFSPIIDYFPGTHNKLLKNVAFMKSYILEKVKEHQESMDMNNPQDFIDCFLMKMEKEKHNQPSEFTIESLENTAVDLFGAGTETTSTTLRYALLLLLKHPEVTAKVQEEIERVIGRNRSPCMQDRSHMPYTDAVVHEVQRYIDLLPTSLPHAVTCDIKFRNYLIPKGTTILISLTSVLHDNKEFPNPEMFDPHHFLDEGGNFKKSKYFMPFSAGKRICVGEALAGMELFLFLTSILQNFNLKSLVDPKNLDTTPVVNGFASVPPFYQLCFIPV
Sequence of Cytochrome P450 2C19 (Homo sapiens) (P33261 whole entry, looked up): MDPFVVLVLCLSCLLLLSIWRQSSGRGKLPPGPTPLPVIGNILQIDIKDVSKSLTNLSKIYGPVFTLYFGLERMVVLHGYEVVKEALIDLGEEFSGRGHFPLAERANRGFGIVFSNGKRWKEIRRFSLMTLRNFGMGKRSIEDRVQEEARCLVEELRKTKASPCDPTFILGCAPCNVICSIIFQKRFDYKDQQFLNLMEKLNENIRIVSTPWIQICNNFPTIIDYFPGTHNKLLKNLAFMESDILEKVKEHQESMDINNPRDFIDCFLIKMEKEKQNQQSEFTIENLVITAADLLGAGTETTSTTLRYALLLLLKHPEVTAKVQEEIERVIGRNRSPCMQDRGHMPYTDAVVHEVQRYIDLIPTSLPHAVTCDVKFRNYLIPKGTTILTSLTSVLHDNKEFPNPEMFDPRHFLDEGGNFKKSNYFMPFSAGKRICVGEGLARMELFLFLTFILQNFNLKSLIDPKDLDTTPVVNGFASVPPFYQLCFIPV
Sequence of Voltage-gated inwardly rectifying potassium channel KCNH2 (Homo sapiens) (Q12809 whole entry, looked up): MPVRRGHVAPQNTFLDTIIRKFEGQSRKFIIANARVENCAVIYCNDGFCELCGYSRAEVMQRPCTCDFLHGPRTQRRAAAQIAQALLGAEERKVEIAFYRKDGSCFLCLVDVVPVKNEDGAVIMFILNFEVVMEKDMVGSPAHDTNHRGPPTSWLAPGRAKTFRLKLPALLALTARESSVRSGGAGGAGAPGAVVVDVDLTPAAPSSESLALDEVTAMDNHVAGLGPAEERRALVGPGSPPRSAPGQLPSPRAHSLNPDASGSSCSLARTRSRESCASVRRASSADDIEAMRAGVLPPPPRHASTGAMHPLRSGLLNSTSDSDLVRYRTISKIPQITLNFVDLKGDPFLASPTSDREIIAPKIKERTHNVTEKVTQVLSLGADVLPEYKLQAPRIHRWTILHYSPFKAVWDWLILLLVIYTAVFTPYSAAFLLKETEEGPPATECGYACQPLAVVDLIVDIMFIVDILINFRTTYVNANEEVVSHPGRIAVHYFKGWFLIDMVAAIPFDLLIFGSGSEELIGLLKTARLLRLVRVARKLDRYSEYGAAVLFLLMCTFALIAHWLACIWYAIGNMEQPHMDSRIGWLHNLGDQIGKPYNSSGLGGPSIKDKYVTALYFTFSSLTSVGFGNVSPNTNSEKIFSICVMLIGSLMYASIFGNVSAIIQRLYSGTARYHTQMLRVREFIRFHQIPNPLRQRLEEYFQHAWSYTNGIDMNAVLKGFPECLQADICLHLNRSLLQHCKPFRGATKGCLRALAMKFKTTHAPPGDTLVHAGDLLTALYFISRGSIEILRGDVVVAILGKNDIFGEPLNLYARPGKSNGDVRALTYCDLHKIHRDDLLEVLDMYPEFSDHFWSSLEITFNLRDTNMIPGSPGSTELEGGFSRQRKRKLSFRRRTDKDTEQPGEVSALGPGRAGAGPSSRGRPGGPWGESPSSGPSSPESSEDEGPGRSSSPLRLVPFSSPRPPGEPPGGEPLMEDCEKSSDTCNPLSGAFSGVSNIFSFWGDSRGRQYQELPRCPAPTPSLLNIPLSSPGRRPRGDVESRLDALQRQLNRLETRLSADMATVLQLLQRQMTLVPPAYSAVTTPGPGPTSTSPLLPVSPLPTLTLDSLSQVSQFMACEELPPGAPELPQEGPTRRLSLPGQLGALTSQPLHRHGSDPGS

For `CCc1c(C(=O)NN2CCCCC2)nn(-c2ccc(Cl)cc2Cl)c1-c1ccc(Br)cc1`, the Potency entry in [1], in [3], in assay [5], in [7] and in [8] was “inactive” throughout. The Potency in assay [2] was 27.3 µM (active); in assay [4], 48.6 µM (active); in [6], 8.94 µM (active).

Turning to `COc1cc2nc(N(C)CCCNC(=O)C3CCCO3)nc(N)c2cc1OC` (stereo not drawn), the Potency result in assay [1], in assay [3], in assay [9], in assay [11], in [12] and in assay [13] was “inactive” in each case. In addition, the Potency result in assay [6], in [7] and in [8] was “inactive” in each case. Moreover, in assay [2], the Potency was 21.1 µM (active). In addition, the max activation in assay [10] is -4.32%.

Consider `CCc1cc(C2=C(C(=O)O)N(c3ccccc3C(F)(F)F)S(=O)(=O)c3ccccc32)cc2c1OCO2`, for which the Potency entry in assay [1], in [3], in [4], in assay [7] and in assay [14] was “inactive” throughout. For the same compound, the Potency was 30.3 µM (active) in [2], 11.1 µM (active) in assay [6] and 2.79 µM (active) in [8].

Take `CN1C[C@H]2c3ccccc3Oc3ccc(Cl)cc3[C@@H]2C1`: the Potency entry in [1], in assay [2], in [9], in assay [4], in [13] and in assay [6] was “inactive” throughout. Further, the Potency result in assay [8] is “inactive”. For the same compound, the results for the Potency in assay [5] and in [7] were 0.11 µM (active) and 7.76 µM (active), respectively.

For `CN(C)c1ccc(CCO)cc1`, the Potency entry in assay [1], in [2], in [3], in assay [4] and in assay [8] was “inactive” in each case. Further, the values for the Potency in assay [13], in [6] and in assay [7] were 28.1 µM (active), 19.9 µM (active) and 35.4 µM (active), respectively.

Turning to `CC(C)OC(=O)C(C)N(C(=O)c1ccccc1)c1ccc(F)c(Cl)c1` (stereo not drawn), the Potency entry in assay [1], in [3], in [5] and in [14] was “inactive” throughout. Further, the Potency in assay [4] was 2.73 µM (active); in assay [13], 3.56 µM (active); in [6], 7.96 µM (active); in [7], 63.3 µM (active); in assay [8] it was 89.4 µM (active).

Consider `CCCCCCOC(=O)NC(=N)c1ccc(NCc2nc3cc(C(=O)N(CCC(=O)OCC)c4ccccn4)ccc3n2C)cc1`, for which the Potency entry in [1], in assay [3] and in assay [7] was “inactive” each time. Also, the Potency in assay [2] was 29.8 µM (active); in [4], 11.9 µM (active); in [13], 2.19 µM (active); in assay [6] it was 3.09 µM (active); in [14], 0.601 µM (active).

Take `CCCCCCCCCCCCCCCCCCOS(=O)(=O)O`: the Potency entry in [1], in assay [3], in assay [5], in [14] and in [8] was “inactive” in each case.

Take `C#C[C@]1(O)CC[C@H]2[C@@H]3CCc4cc(OC5CCCC5)ccc4[C@H]3CC[C@@]21C`: the Potency result in [1], in assay [3], in assay [9], in assay [5] and in assay [14] was “inactive” throughout. Moreover, the Potency in [2] was 29.8 µM (active); in [6] it was 19.5 µM (active). Moreover, the max activation in assay [10] was -3.04%.

With `C#Cc1cccc(Nc2ncnc3cc(OCCOC)c(OCCOC)cc23)c1`, the Potency entry in assay [1], in assay [3], in assay [11], in [5], in assay [13] and in assay [7] was “inactive” throughout. The Potency in [2] is 6.68 µM (active); in [4] it was 7.5 µM (active). The max activation in assay [10] is -7.82%.
